Hit rate of the full screen: of about 65,000 compounds, about 1,200 (1.8%) were called active. This is one part of a sample in which actives are shown more often than they occur. Rule as the data show it: active = inhibition above about 50%; inactive = the rest.
Each compound was assayed against Gag-Pol polyprotein (Human immunodeficiency virus type 1 group M subtype B (isolate HXB2)) (UniProt P04585) (assay: HIV-1 RT RNase H inhibitors, primary screen, biochemical, fluorescence (AID 565)). Conditions: RT-RNase H RNA/DNA duplex cleavage, at 10 µM, active compounds read high.
`O=C1c2ccncc2C(=O)N1C1CCCCC1` was tested, and the inhibition was -26.2% (inactive). In the case of `CCc1nnc(NC(=O)CSc2nnc(-c3ccncc3)n2Cc2ccccc2)s1`, the inhibition is reported as -7.97% (inactive). In the case of `O=C1NC(c2ccncc2)Nc2sc3c(c21)CCCC3` (stereo not drawn), the inhibition is reported as 12.9% (inactive). With `Cc1cccc(-n2c(N)cc(=O)nc2SC(C)C(=O)NC2CCCCC2)c1` (stereo not drawn) the inhibition was -4.66% (inactive). With `CCN(CC)C(=O)CSc1nnc(-c2cccc(OC)c2)o1` the inhibition was -4.72% (inactive). In the case of `COc1cccc(-c2nnc(NC(=O)c3ccc(S(=O)(=O)N(CC(C)C)CC(C)C)cc3)o2)c1`, the inhibition is reported as 65.7% (active). In the case of `c1ccc(-n2ncc3c2ncn2c(CSc4nc5ccccc5s4)nnc32)cc1`, the inhibition is reported as 63.5% (active). In the case of `C/C(=C\C(=O)c1ccc(Br)cc1)N1CCCCC1`, the inhibition is reported as -18.6% (inactive). In the case of `Fc1ccc(-c2ccc(-c3nn4c(-c5ccco5)nnc4s3)o2)cc1`, the inhibition is reported as 65.8% (active). `CCCNS(=O)(=O)c1ccc2c(c1)CCCN2C(C)=O` was tested, and the inhibition was -15.5% (inactive). For `COc1ccc(CCNC(=O)c2ccc3c(c2)NC(=O)C(N2CCOCC2)S3)cc1OC` (stereo not drawn), the inhibition was -10.7% (inactive). With `COc1ccc(S(=O)(=O)NC2(C(F)(F)F)N=C3SCCN3C2=O)cc1` (stereo not drawn) the inhibition was -21.6% (inactive). `c1ccc(-c2nnc3n2NC(c2ccc4c(c2)OCO4)S3)cc1` (stereo not drawn) was tested, and the inhibition was 67.9% (active). For `CC(C)CNC(=O)C1CCCN(S(=O)(=O)c2ccc(-n3cnnn3)cc2)C1` (stereo not drawn), the inhibition was 55.3% (active). For `COC(=O)C1=C(C)OC(N)=C(C#N)C1c1cc(OC)ccc1OC` (stereo not drawn), the inhibition was -6.95% (inactive). With `CN1CCN(c2nc3c(c(=O)[nH]c(=O)n3C)n2Cc2cccc3ccccc23)CC1` the inhibition was -0.99% (inactive). `CC1(C)CC(=O)C2=C(C1)NCN(CCCN1CCOCC1)C2` was tested, and the inhibition was -6.75% (inactive). `O=C(CSc1nnc(Cn2cnc3ccccc32)o1)c1ccccc1` was tested, and the inhibition was -18.7% (inactive). With `CCc1ccc2oc(=O)cc(CN3CCCCC3C)c2c1` (stereo not drawn) the inhibition was -13.3% (inactive). `CCC(C)NC(=O)C1CCC(=O)N1Cc1ccc(C)cc1` (stereo not drawn) was tested, and the inhibition was -9.01% (inactive). `O=c1c2ccccc2[nH]c(=S)n1CCN1CCC(=C(c2ccc(F)cc2)c2ccc(F)cc2)CC1` was tested, and the inhibition was 53.2% (active). In the case of `CCOC(=O)CSC1=C(C#N)C(c2sccc2C)CC(=O)N1` (stereo not drawn), the inhibition is reported as -2.34% (inactive). With `Oc1ccc(-c2csc(Nc3cccnc3)n2)cc1` the inhibition was 34.2% (inactive). In the case of `N#Cc1ccc(OCCN2C(=O)NC3(CCSC3)C2=O)cc1` (stereo not drawn), the inhibition is reported as -7.99% (inactive). For `Cc1ccc(S(=O)(=O)C2(S(=O)(=O)c3ccc(C)cc3)CCCC2)cc1`, the inhibition was -7.65% (inactive). `O=C(O)c1cccc2c1C(=O)N(C1CCCCC1)C2` was tested, and the inhibition was -4.3% (inactive). `COc1ccc(OC)c2sc(NC(=O)C3COc4ccccc4O3)nc12` (stereo not drawn) was tested, and the inhibition was 1.92% (inactive). `CC(=O)Nc1ccc(S(=O)(=O)N2CCN(CCCOc3cc(C)ccc3C)CC2)cc1` was tested, and the inhibition was -8.05% (inactive).

Source: PubChem BioAssay AID565 (University of Pittsburgh Molecular Library Screening Center, 2006)
